Data: the supplement of paper PMC6953052
Several values for one entry are separate records, joined by “and”; a condition that tells them apart may be missing. Equal values may be shown once. ± gives the standard deviation of the averaged measurements. In all, about 1,700 compounds were measured (“fraction of GFP-LC3-positive cells (≥5 vesicles/cell)”: median about 0.058, highest 2% from about 0.59 on). What follows is part of a selection rich in the highest values, with near analogues and random picks from the rest.

Each compound was assayed on CbCln3 +/+ GFP-LC3 cerebellar neuronal cells (assay: fraction of GFP-LC3-positive cells (≥5 vesicles/cell); higher = more autophagosome accumulation).
How it was run: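 Wild-type or mutant CbCln3 cerebellar cells stably expressing GFP-LC3 were plated at 2 × 10^3 per well in 384-well plates and received ~50 nL of compound in DMSO by pin transfer, in duplicate, for 24 h at 33 °C. Hoechst 33342 and LysoTracker Red were added for the last 30 min, after which cells were fixed in 3.2% PFA and three fields per well were imaged at 10×. CellProfiler counted GFP-LC3 vesicles per cell, and out-of-focus images were excluded. The reported value is the fraction of cells reaching a vesicle-count cutoff of 5 or more, averaged over duplicates.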

| Compound | fraction of GFP-LC3-positive cells |
| --- | --- |
| O=C1Cc2c([nH]c3ccc(Br)cc23)-c2ccccc2N1 | 0.0413 |
| CCCNC(=O)[C@H]1O[C@@H]1C(=O)N[C@H](C(=O)N1CCC[C@H]1C(=O)OC)C(C)CC (some centres undefined) | 0.399 and 0.352 |
| CNCCC(Oc1ccccc1OC)c1ccccc1.Cl (centres undefined) [Nisoxetine hydrochloride] | 0.0525 |
| C[C@@H](O)[C@H]1C(=O)N2C(C(=O)O)=C(S[C@@H]3CN[C@H](C(=O)N(C)C)C3)[C@H](C)[C@H]12 [Meropenem] | 0.0612 |
| Nc1ccc(C(=O)NCC(=O)O)cc1 [Aminohippuric acid] | 0.0809 |
| COc1ccc(Cl)cc1C(=O)NCCc1ccc(S(=O)(=O)NC(=O)NC2CCCCC2)cc1 | 0.0797 |
| CC(C)Cc1ccc([C@H](C)C(=O)O)cc1 [S-(+)-ibuprofen] | 0.0447 |
| O=[N+]([O-])c1cccc2c(Br)n[nH]c12 [Bromo-7-nitroindazole [3-Bromo-7-nitroindazole]] | 0.0548 |
| C1COC(NC(C2CC2)C2CC2)=N1.C1COC(NC(C2CC2)C2CC2)=N1.O=C(O)/C=C/C(=O)O [Rilmenidine hemifumarate] | 0.0609 |
| COc1ccc2c(c1)c(CC(=O)N1CCOCC1)c(C)n2C(=O)c1ccc(Cl)cc1 | 0.0513 ± 0.01 |
| CCCCCCCCCCCCCCCCC(=O)O [Heptadecanoic acid] | 0.0793 |
| C[N+](C)(C)CCOC(N)=O.[Cl-] [Carbachol] | 0.0698 |
| Cn1cc(C2=C(c3cn(CCCSC(=N)N)c4ccccc34)C(=O)NC2=O)c2ccccc21 | 0.845 ± 0.071 |
| CN(C)CCCn1cc(C2=C(c3c[nH]c4ccccc34)C(=O)NC2=O)c2ccccc21 | 0.0883 and 0.0921 |
| COc1ccc(CCN(C)CCCC(C#N)(c2ccc(OC)c(OC)c2)C(C)C)cc1OC.Cl (centres undefined) [Verapamyl hydrochloride] | 0.0534 |
| COC(=O)[C@H]1[C@H]2C[C@H]3c4[nH]c5ccccc5c4CCN3C[C@@H]2CC[C@@H]1O.Cl [Corynanthine hydrochloride] | 0.0351 |
| Nc1nc(S)c2ncn([C@@H]3O[C@H](CO)[C@@H](O)[C@H]3O)c2n1 [Thioguanosine] | 0.131 |

| Compound | fraction of GFP-LC3-positive cells |
| --- | --- |
| NC(=O)c1ncn([C@@H]2O[C@H](CO)[C@@H](O)[C@H]2O)n1 [Ribavirin] | 0.033 |
| Nc1ncn(C2O[C@H](CO)[C@@H](O)[C@H]2O)c(=O)n1 (some centres undefined) [Azacytidine-5] | 0.745 |
| C[C@]12CCC(=O)C=C1CC[C@@H]1[C@@H]2[C@@H](O)C[C@@]2(C)[C@H]1CC[C@]2(O)C(=O)CO [Hydrocortisone base] | 0.049 |
| C[C@@H](N)[C@H]1CC[C@H](C(=O)Nc2ccncc2)CC1 | 0.074 |
| CNCCC=C1c2ccccc2CCc2ccccc21.Cl [Nortriptyline hydrochloride] | 0.0533 |
| Cc1nccn1CC1CCc2c(c3ccccc3n2C)C1=O.Cl (centres undefined) [Ondansetron Hydrochloride] | 0.03 |
| CCCCCCCCCCCCCCCCCCCCCCC(=O)O [Tricosanoic acid] | 0.0481 |
| Cc1cc(CC(=O)[O-])n(C)c1C(=O)c1ccc(Cl)cc1.[Na+] [Zomepirac sodium salt] | 0.0585 |
| CC(COc1ccccc1)N(CCCl)Cc1ccccc1.Cl (centres undefined) [Phenoxybenzamine hydrochloride] | 0.139 |
| Cc1cc(C(C)(C)C)cc(C)c1CC1=NCCN1.Cl [Xylometazoline hydrochloride] | 0.0933 |
| Cc1ccc(Cl)c(Nc2ccccc2C(=O)[O-])c1Cl.O.[Na+] [Meclofenamic acid sodium salt monohydrate] | 0.0498 |
| CCCC[C@@H](C)/C=C(C)/C=C(\C)C(=O)NC1=C[C@@](O)(/C=C/C=C/C=C/C(=O)NC2=C(O)CCC2=O)[C@@H]2O[C@@H]2C1=O [manumycin A] | 0.695 |
| COc1ccccc1OCC(O)COC(N)=O (centres undefined) [Methocarbamol] | 0.0551 |
| COc1cc(/C=C/C(=O)N2CCC=CC2=O)cc(OC)c1OC [Piperlongumine] | 0.781 |
| COc1cc(C(=O)OCCCN2CCCN(CCCOC(=O)c3cc(OC)c(OC)c(OC)c3)CC2)cc(OC)c1OC.Cl.Cl [Dilazep dihydrochloride] | 0.0467 |
| COC(=O)[C@H]1[C@H]2C[C@@H]3c4[nH]c5cc(OC)ccc5c4CCN3C[C@H]2C[C@@H](OC(=O)/C=C/c2cc(OC)c(OC)c(OC)c2)[C@@H]1OC [Rescinnamin] | 0.134 |
| COc1ccc2c(c1OC)C(=O)O[C@@H]2[C@H]1c2c(cc3c(c2OC)OCO3)CCN1C [Noscapine] | 0.0895 |
